# Screening data (PubChem BioAssay)
# PLK1 PBD block: qHTS for Inhibitors of PLK1-PDB (polo-like kinase 1 - polo-box domain): Primary Screen; Serine/threonine-protein kinase PLK1 (Homo sapiens), P53350; Plk1 PBD binding of FITC phosphopeptide, fluorescence polarization; Potency, µM, inactives show max response, negative = inhibition, usual class: inhibitors; hit rate 2.8% among 360,000; AID 720504, 2013; further: series mostly up to about 57 µM; nearly all actives have a fitted effect of over 65% in size
# Target sequence (P53350 whole entry, looked up, the tested form may be a part): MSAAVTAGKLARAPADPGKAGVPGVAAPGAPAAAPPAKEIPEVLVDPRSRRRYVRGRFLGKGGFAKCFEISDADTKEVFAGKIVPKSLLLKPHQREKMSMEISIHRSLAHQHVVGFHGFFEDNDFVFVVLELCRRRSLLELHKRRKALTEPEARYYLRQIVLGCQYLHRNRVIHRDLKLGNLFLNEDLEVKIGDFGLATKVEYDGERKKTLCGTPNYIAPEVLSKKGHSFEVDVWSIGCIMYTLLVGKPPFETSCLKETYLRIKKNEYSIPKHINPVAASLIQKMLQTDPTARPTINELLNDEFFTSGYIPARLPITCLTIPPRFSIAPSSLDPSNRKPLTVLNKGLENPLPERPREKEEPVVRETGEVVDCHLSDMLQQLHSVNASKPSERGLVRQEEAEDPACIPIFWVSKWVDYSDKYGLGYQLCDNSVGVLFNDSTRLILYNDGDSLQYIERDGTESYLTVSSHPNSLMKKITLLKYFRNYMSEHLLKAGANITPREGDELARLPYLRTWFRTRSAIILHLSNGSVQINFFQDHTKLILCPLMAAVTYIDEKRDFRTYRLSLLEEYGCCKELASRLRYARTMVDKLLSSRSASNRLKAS
# Sfp PPTase inh: qHTS Assay for Inhibitors of Bacillus subtilis Sfp phosphopantetheinyl transferase (PPTase); 4'-phosphopantetheinyl transferase ffp (Bacillus subtilis), Q9F4F7; Biochemical Sfp PPTase activity, qHTS; Potency, µM, for inactives: largest response in the series, negative = inhibition, actives largely listed as inhibitors; hit rate 3.5% among 310,000; AID 1490, 2009;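 further: the enzyme is Sfp with the accession as filed and its product quenches rhodamine fluorescence; 0% = enzyme reaction without inhibitor and -100% = no enzyme wells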
#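 Fluorescence-quenching assay with 15 nM Sfp, 5 uM rhodamine-CoA and 12.5 uM BHQ-2-labelled ybbR peptide in pH 7.6 Hepes/MgCl2 buffer. Enzyme was pre-incubated with compound for 15 min at room temperature. Rate was taken from the 30-min fluorescence change (525/598 nm).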
# Gal4-VP16 FLuc: VP16 counterscreen qHTS for inhibitors of ROR gamma transcriptional activity | Potency, µM (highest dose often 53.6 µM), inactives show at the top dose activity, negative = inhibition, most hits filed as inhibitors | Drosophila S2 Gal4-VP16 UAS-luciferase, luminescence, 20 h | hit rate 3.5% among 310,000;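 further: Gal4-VP16 expression switched on by copper sulfate through the metallothionein promoter; nearly all actives have a fitted effect of over 50% in size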
# ALDH1A1 block: qHTS Assay for Inhibitors of Aldehyde Dehydrogenase 1 (ALDH1A1). Aldehyde dehydrogenase 1A1 (Homo sapiens), P00352. Purified ALDH1A1, NADH fluorescence, propionaldehyde substrate. Potency, µM (series often up to 75.3 µM), for inactives: at the highest dose activity, negative = inhibition, hits mostly inhibitors. hit rate 7.3% among 220,000. AID 1030, 2008; active means well fitted inhibition curve with a large enough effect, not every such curve was filed as active; inconclusive means small, poorly fitted or top-dose-only effect, or another doubt; inactive means no such curve, though single readings can be large or run the other way;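 further: plate controls were no enzyme wells and a reference inhibitor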
# RORgamma inh: qHTS for inhibitors of ROR gamma transcriptional activity; Nuclear receptor ROR-gamma (Mus musculus), P51450; Drosophila S2 Gal4-RORgamma UAS-luciferase reporter, 20 h; Potency, µM (highest dose often 53.6 µM), inactives show at the top dose activity change, negative = inhibition, usual class: inhibitors; hit rate 5.4% among 310,000; AID 2551, 2010; further: nearly all actives have a fitted effect of over 60% in size
#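 In this cell-based reporter format, copper sulfate (700 uM final) drives Gal4–ROR gamma fusion expression from a metallothionein promoter in Drosophila Schneider cells; compounds preincubated 1 hr, reporter read after 20 hr at ambient temperature.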
# An asterisk follows results filed as active; ? = inconclusive; . = no result given; [ ] = remark or other dose. This is a sample that favours compounds with a hit; in the whole collection about 12% have one here. Unless noted, the call rests on the fitted dose curve; in most records, active means well fitted curve in the direction sought with a large enough effect; inconclusive means small, poorly fitted or top-dose-only effect, or another doubt; inactive means no such curve, though single readings can be large; an effect the other way counts as inactive or inconclusive. Unless noted, on the % scale 0 is the no-effect control and ±100 the full control effect; potency means the concentration at half of the fitted maximal effect.
SMILES,PLK1 PBD block,Sfp PPTase inh,Gal4-VP16 FLuc,ALDH1A1 block,RORgamma inh
c1nc(NC2CCNCC2)c2cc(-c3ccoc3)ccc2n1,.,-12%,0%,?,5%
Cc1ccc(-c2ccc(=O)n(CC(=O)NCCN(CC(C)C)CC(C)C)n2)cc1,-11%,-1%,-1%,.,6%
CCc1ccc(NC(=O)CC2C(=O)N(c3ccc(C)cc3)C(=O)N2CCc2ccncc2)cc1 (stereo not given),-5%,-16%,0%,3.5µM*,?
CCCNC(=O)c1cc(C2CCCN(C(=O)c3ccccc3)C2)on1 (stereo not given),3%,.,.,.,.
Cc1ccc(S(=O)(=O)NCC2CCC(C(=O)NCc3cccnc3)CC2)cc1 (stereo not given),-3%,4%,2%,6.3µM*,-16%
CN(Cc1ccccc1)C(=S)NC(=O)c1ccccc1,-13%,10%,2.8µM*,3%,1µM*
CCC1CCCCN1C(=O)CCCc1ccccc1 (stereo not given),-9%,-4%,-10%,.,28%
O=C(O)C1C2C=CC(C2)C1C(=O)Nc1ccc2c(c1)OCCO2 (stereo not given),-8%,0%,-11%,1%,-35%
O=C(NCc1cccnc1)c1[nH]c(C(F)(F)F)nc1-c1ccccc1,5%,.,.,.,.
N#CC1=C(N)NC(SCC(=O)Nc2ccc(Br)cc2)=C(C#N)C12CCCCC2,-13%,16%,-13%,28µM*,37%
c1ccc(CNc2nc3ccccc3n2CCN2CCOCC2)nc1,2%,89µM*,-5%,?,3%
O=C(Cn1c2[n+](c3ccc(C(F)(F)F)cc31)CCCCC2)Nc1ccc(Br)cc1,0%,?,6%,2%,0%
O=C1[C@H]2[C@@H](c3ccccc3)N[C@]3(CCCN(CC4CCCCC4)C3=O)[C@H]2C(=O)N1Cc1ccccc1,-21%,.,.,.,.
CCc1ccccc1NC1Nc2cc(C)nn2S1 (stereo not given),-22%,17%,13µM*,?,5.6µM*
Cc1ccc2nc(SCC(=O)c3ccc4c(c3)OCO4)[nH]c2c1,-14%,45µM*,-1%,?,-30%
C=CCn1cnc2c(c1=O)c1nc3ccccc3nc1n2/N=C/c1cccc(OC)c1,-1%,-20%,?,11µM*,8%
Cc1ccc(S(=O)(=O)Nc2cccc(Oc3cnccn3)c2)cc1,27µM*,2%,-22%,7.9µM*,29%
O=C1C2=C(c3ccccc31)[N+](=O)[C@@H]1CCCC[C@@H]1N2[O-],?,56µM*,4%,-16%,-25%
CC(C)Cn1c2c(c(O)c(C(=O)Nc3nccs3)c1=O)CCCC2,-26%,4%,0%,14µM*,-19%[10 µM]
O=C(Cn1c2ccccc2c(=O)c2ccccc21)Nc1cccc(F)c1,11µM*,-18%,-2%,?,4%
O=C(CCN1CCCC1=O)NC1CCCc2c1cnn2-c1ccc(F)cc1F (stereo not given),1%,10%,6%,.,?
N#C/C(=C1\C(=O)Nc2c(Cl)cc(Cl)cc21)c1nnc2n1CCCCC2,?,?,?,3.5µM*,16µM*
COc1ccccc1CNC(=O)CCNS(=O)(=O)c1ccc2[nH]c(=O)oc2c1,34µM*,19%,-17%,.,-3%
O=C(COC(=O)CCC(=O)c1ccc(F)cc1)NCc1ccc(Cl)cc1,-6%,.,.,.,.
S=C(NCc1ccco1)N/N=C/c1cccnc1,2%,4%,?,.,11µM*
SMILES,PLK1 PBD block,Sfp PPTase inh,Gal4-VP16 FLuc,ALDH1A1 block,RORgamma inh
c1ccc2c(N3CCOCC3)nc(-c3ccoc3)nc2c1,.,9%,2%,?,11%
COc1cc(/C=N/Nc2ccc(Cl)c(C(=O)O)c2)ccc1OC(=O)c1ccco1,-19%,-5%,1%,?,-1%
COc1cc(/C=C2/NC(=O)N(Cc3ccccc3F)C2=O)cc(OC)c1OC,9%,-12%,-13%,2.5µM*,29%
CC(C)C(N)c1csc(NC(=O)Nc2ccc(OC(F)(F)F)cc2)n1 (stereo not given),1%,.,.,.,.
O=C(NCC1CCCO1)c1cn(Cc2ccccc2Cl)nc1-c1ccccc1 (stereo not given),-3%,.,.,.,.
O=S1(=O)C2CC3CCC2(CN1Cc1cccc(F)c1)O3 (stereo not given),.,16%,-4%,.,11%
O=C(O)c1cc(Cl)c2c(c1)[C@@H]1C=CC[C@@H]1[C@H](c1ccc(S(=O)(=O)N3CCOCC3)cc1)N2,27µM*,?,-5%,6%,43%
Cc1cc(C(=O)N/N=C/c2cc(Br)cc([N+](=O)[O-])c2O)c2ccccc2n1,-1%,-2%,3.2µM*,-9%,2µM*
COc1ccc(NC(=O)C(c2cc3c(cc2[N+](=O)[O-])OCO3)N2CCN(C=O)CC2)cc1 (stereo not given),-2%,-19%,1%,?,7%
COc1ccc(-c2cc(C3C4C=CCC(C)C4C(=O)N3Cc3ccccc3)ccc2F)cc1 (stereo not given),.,-19%,-15%,.,-3%
Cc1ccc(C(=O)CSc2nnc3ccccn23)c(C)c1,-10%,6%,-8%[10 µM],0%,?
CC(NC(=S)NCCCN1CCOCC1)C12CC3CC(CC(C3)C1)C2 (stereo not given),-8%,-11%,?,-13%,10µM*
COc1cccc(Cn2nnc3c(=O)[nH]c(C4CCCN(C(=O)c5ccccc5Cl)C4)nc32)c1 (stereo not given),-3%,-21%,-14%,7.9µM*,?
O=C(NCc1ccccc1)c1ccc(S(=O)(=O)N2CCCCCC2)cc1,1%,.,.,.,.
CC(N)c1ccc(Cl)cc1Cl (stereo not given),-3%,16%,-10%,1%,-18%
CN(C)c1ccc(-c2nc3ccccn3c2/N=C/c2ccc(Br)cc2)cc1,0%,-30%,8.9µM*,?,7.1µM*
N#CC(=Cc1ccc(-c2ccccc2)cc1)C(=O)c1ccccc1,1.5µM*,.,.,.,.
COCCN(C(=S)Nc1ccc(C)cc1C)C(C)c1cccs1 (stereo not given),4%,9%,?,-12%,?
O=C(CCCn1c(SCc2cccc(F)c2)nc2ccccc2c1=O)NCC1CCCO1 (stereo not given),-4%,-9%,14%,16µM*,?
Cc1cc(NC(=O)CSCC(=O)OCC(=O)c2cccc(Br)c2)no1,-23%,.,.,.,.
CCCn1c(SC(C(=O)Nc2cc(C)ccc2OC)c2ccccc2)nc2ccccc2c1=O (stereo not given),1%,5%,?,15%,20µM*
Cc1ccc(/C=C2/NC(=O)N(Cc3ccccc3F)C2=O)s1,-14%,-18%,-7%,?,7%
